12-LOX inh – inhibitors of human 12S-lipoxygenase ALOX12; Potency, µM (titrated, usually from 108 µM), for the others: at the top dose activity change, negative = inhibition, actives largely listed as inhibitors; AID 1671190; purified 12hLO, xylenol orange hydroperoxide absorbance; 580,000 compounds, 1.1% hits; P18054; note: % is set by controls: 0 for no effect and ±100 for the full control effect
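Hydroperoxide product was detected by ferrous iron/xylenol orange as the 573 to 405 nm absorbance ratio. Arachidonic acid at 40 uM (final) was turned over for 30 min at room temperature by 150 nM human 12hLO, pH 7.0 Hepes buffer, after 15 min compound preincubation.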
JMJD2A Tudor inh – inhibitors of human JMJD2A Tudor domain; O75164; AlphaScreen JMJD2A-Tudor / H3K4me3 peptide binding; 390,000 compounds, 4.4% hits; Potency, µM (titrated, usually from 114 µM), inactives show at the top dose activity change, negative = inhibition, actives largely listed as inhibitors; AID 504339; note: % is set by controls: 0 for no effect and ±100 for the full control effect; nearly all actives have a fitted effect of over 50% in size
HP1b chromo inh – blocks HP1-beta chromodomain binding to methylated histone tails. P83916. AlphaScreen HP1-beta / biotin-H3K9me3 peptide binding. AID 540317. Potency, µM (highest dose often 114 µM), inactives show at the top dose activity change, negative = inhibition, most hits filed as inhibitors. 390,000 compounds, 0.56% hits; note: nearly all actives have a fitted effect of over 70% in size
Target sequence (P83916 whole entry, looked up): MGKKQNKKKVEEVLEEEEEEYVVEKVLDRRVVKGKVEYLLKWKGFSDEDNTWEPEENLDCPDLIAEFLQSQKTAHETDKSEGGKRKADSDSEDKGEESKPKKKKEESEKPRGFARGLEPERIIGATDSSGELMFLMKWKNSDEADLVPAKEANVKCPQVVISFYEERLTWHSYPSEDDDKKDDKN
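HP1-beta protein (50 nM final) preincubated 30 min at room temperature with biotinylated H3(1-18)K9me3 peptide (50 nM) in PBS pH 7.4, 0.01% Tween-20, then compound added for 30 min. AlphaScreen streptavidin donor/nickel chelate acceptor beads (10 ug/mL final), 30 min dark, luminescence read.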
Sfp inh – blocks B. subtilis Sfp PPTase activity; 310,000 compounds, 3.5% hits; Biochemical Sfp PPTase activity, qHTS; Potency, µM, for inactives: largest response in the series, negative = inhibition, usual class: inhibitors; Q9F4F7;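 note: the enzyme is Sfp with the accession as filed and its product quenches rhodamine fluorescence; 0% = enzyme reaction without inhibitor and -100% = no enzyme wells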
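Fluorescence-quenching assay: 15 nM Sfp-PPTase preincubated 15 min at room temperature with compound, then 5 uM rhodamine-CoA and 12.5 uM BHQ-2-labelled YbbR peptide added. Fluorescence (ex 525/em 598 nm) read at start and after 30 min; difference gives rate.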
BAZ2B inh – blocks human BAZ2B. AlphaScreen BAZ2B-H3K14Ac peptide displacement. Potency, µM (top dose mostly 114 µM), for the others: top-dose activity change, negative = inhibition, hits mostly inhibitors. 360,000 compounds, 4.4% hits. Q9UIF8; note: % is set by controls: 0 for no effect and ±100 for the full control effect; nearly all actives have a fitted effect of over 60% in size
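AlphaScreen luminescence quantifies BAZ2B engagement of H3K14Ac peptide; the protein and biotinylated peptide are both at 50 nM final, buffer PBS pH 7.4 with 0.01% Tween-20, all steps at room temperature.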
G9a inh – inhibitors of human histone lysine methyltransferase G9a; 350,000 compounds, 8.8% hits; Potency, µM (series often up to 102 µM), for inactives: top-dose activity, negative = inhibition, most hits filed as inhibitors; Q96KQ7; G9a H3K9 monomethylation, AlphaScreen, 2 h; AID 504332; note: % is set by controls: 0 for no effect and ±100 for the full control effect; nearly all actives have a fitted effect of over 75% in size
Target sequence (Q96KQ7 913-1193 limits assumed): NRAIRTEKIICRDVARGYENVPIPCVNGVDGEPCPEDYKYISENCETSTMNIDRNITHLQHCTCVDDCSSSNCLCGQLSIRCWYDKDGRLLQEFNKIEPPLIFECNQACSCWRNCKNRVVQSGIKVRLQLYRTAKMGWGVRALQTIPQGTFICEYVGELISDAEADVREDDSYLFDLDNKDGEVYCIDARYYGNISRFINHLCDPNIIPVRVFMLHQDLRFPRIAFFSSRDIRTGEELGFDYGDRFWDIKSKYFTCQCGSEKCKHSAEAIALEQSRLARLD
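Readings reflect AlphaScreen signal from monomethyl-H3K9 antibody detection. HMT at 20 nM; substrate b-H3K9 500 nM; cofactor SAM 20 uM; 2 h RT reaction; compounds tested as titrations in qHTS with 15 min preincubation.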
* marks the source's active call; other numbers are inactive results; [ ] = remark or other dose. Only some compounds are listed: those with a hit (about 8.7% of all), similar ones and a draw of the others. Calls come from the whole dose curve; as a rule, active = well fitted curve in the direction sought with a large enough effect; inconclusive = small, poorly fitted or top-dose-only effect, or another doubt; inactive = no such curve, though single readings can be large; an effect the other way counts as inactive or inconclusive. Potency is the fitted concentration of half-maximal effect.

Results for Nc1nc(CN2CCN(C(=O)c3cccc(C(F)(F)F)c3)CC2)nc2ccccc12 ?
12-LOX inh: 45%

How did CN(CC(=O)Nc1cc([N+](=O)[O-])ccc1Cl)Cc1ccc(Br)cc1 do in these assays?
12-LOX inh: inconclusive; JMJD2A Tudor inh: inconclusive; HP1b chromo inh: -17%; Sfp inh: inconclusive; BAZ2B inh: inconclusive; G9a inh: 11µM*

How did CCCCCNCc1ccc(C)s1 do in these assays?
12-LOX inh: 0%

How did COc1cccc(Nc2cnc3ccc(-c4ccc(OC)c(OC)c4)nn23)c1 do in these assays?
12-LOX inh: -20%[176 µM]

What do the screens show for `Cc1c(OCc2nn[nH]n2)ccc2c3c(c(=O)oc12)CCC(C)C3` (stereo not drawn)?
12-LOX inh: inconclusive; JMJD2A Tudor inh: 5%; HP1b chromo inh: 18%; Sfp inh: 25%; BAZ2B inh: 4%; G9a inh: 50µM*

What do the screens show for `CCCC(=O)NC(=S)Nc1sc2c(c1C(N)=O)CCC2`?
12-LOX inh: inconclusive; JMJD2A Tudor inh: -19%; HP1b chromo inh: 13%; Sfp inh: 40µM*; BAZ2B inh: -7%; G9a inh: 7.9µM*

Results for CCN(CC)C(=O)CSc1nc2c(sc(=S)n2CC)c(=O)n1-c1ccccc1 ?
12-LOX inh: -1%; JMJD2A Tudor inh: -12%; HP1b chromo inh: 25%; Sfp inh: 8%; BAZ2B inh: 0%; G9a inh: inconclusive

What do the screens show for `COc1ccc(CN(C(=O)CSc2nc3ccc(OC)cc3[nH]2)C2CC2)cc1`?
12-LOX inh: 11%

How did CCCCC(=O)NC(=S)Nc1ccccc1N1CCCCC1 do in these assays?
12-LOX inh: inconclusive; JMJD2A Tudor inh: -12%; HP1b chromo inh: 16%; Sfp inh: 3%; BAZ2B inh: -6%; G9a inh: 17%[59 µM]

How did CCCOC(=O)c1c(N)sc(C(=O)OCC)c1C do in these assays?
12-LOX inh: 10%; JMJD2A Tudor inh: -8%; HP1b chromo inh: 9%; Sfp inh: -10%; BAZ2B inh: 10%; G9a inh: 3%[59 µM]

How did CCc1ccc(Nc2n[n+](-c3ccccc3)c(-c3ccc(OC)c(Br)c3)s2)cc1 do in these assays?
12-LOX inh: inconclusive; JMJD2A Tudor inh: -33%; HP1b chromo inh: 19%; Sfp inh: -6%; BAZ2B inh: inconclusive; G9a inh: 35µM*

What do the screens show for `O=C(c1ccc(S(=O)(=O)N2CCC(c3nc4ccccc4s3)CC2)cc1)N1CCOCC1`?
12-LOX inh: -2%; JMJD2A Tudor inh: -15%; HP1b chromo inh: 6%; Sfp inh: inconclusive; BAZ2B inh: 5%; G9a inh: 40µM*

Results for CCC(C)OC(=O)c1ccc(-c2ccc(-c3ccc(C(=O)OC(C)CC)cc3)cc2)cc1 (stereo not drawn) ?
12-LOX inh: -10%

How did Cc1c(-c2ccc(Br)cc2)[n+](=O)c2c(n1[O-])CCCCC2 do in these assays?
12-LOX inh: 10%; JMJD2A Tudor inh: -10%; HP1b chromo inh: 6%; Sfp inh: -1%; BAZ2B inh: -2%

How did O=C1C(=O)N(CCO)C(c2ccccc2[N+](=O)[O-])/C1=C(\O)c1ccccc1 (stereo not drawn) do in these assays?
12-LOX inh: inconclusive; JMJD2A Tudor inh: inconclusive; HP1b chromo inh: -10%; Sfp inh: -5%; BAZ2B inh: -4%; G9a inh: 10%[2.33 µM]

How did CCCCSc1nnc2c(n1)OC(c1ccc(Br)s1)N(C(C)=O)c1ccccc1-2 (stereo not drawn) do in these assays?
12-LOX inh: -24%; JMJD2A Tudor inh: inconclusive; HP1b chromo inh: 16%; BAZ2B inh: inconclusive; G9a inh: 10µM*

How did C=C(C)[C@@H]1CC=C(CN2CCN(Cc3ccccc3)CC2)CC1 do in these assays?
12-LOX inh: -27%; JMJD2A Tudor inh: inconclusive; HP1b chromo inh: 6%; Sfp inh: 0%; BAZ2B inh: inconclusive; G9a inh: 50µM*

Results for CCc1noc2ncnc(N3CCCC(C(=O)NCCc4ccc(SC)cc4)C3)c12 (stereo not drawn) ?
12-LOX inh: -8%

What do the screens show for `CC(=O)c1ccc(OCCCC(=O)Nc2cc(S(=O)(=O)N3CCCCC3)ccc2C)cc1`?
12-LOX inh: -27%; JMJD2A Tudor inh: -10%; HP1b chromo inh: 21%; BAZ2B inh: -7%; G9a inh: 35µM*

What do the screens show for `NC(=O)c1ccccc1NC(=O)c1cc(=O)c2ccccc2o1`?
12-LOX inh: 5%

Results for CC(NC(=O)c1ccccc1Cl)C(=O)NCc1cccs1 (stereo not drawn) ?
12-LOX inh: -7%; JMJD2A Tudor inh: -19%; HP1b chromo inh: 11%; BAZ2B inh: 20%; G9a inh: -37%

Results for Cc1ccc(C)c(NC(=O)Cn2nnc(C(=O)NCc3ccccc3Cl)c2N)c1 ?
12-LOX inh: 3%; JMJD2A Tudor inh: -25%; HP1b chromo inh: 35%; BAZ2B inh: -2%; G9a inh: 0%[59 µM]
